High-throughput results (PubChem)
p53 reactivation: re-activators of mutant p53 | Potency, µM (titrated, usually from 92.2 µM), most hits filed as activators | 320,000 compounds, 0.063% hits | H1299 p53-A138V BP100-luciferase reporter, luminescence, 24 h | AID 504706; note: nearly all actives have a fitted effect of over 45% in size
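H1299 (p53-null), stable ts p53-A138V + BP100-Luc; 1000 cells/well, Opti-MEM/10% FBS; cpd 4 pt, 1:5; 24 h, 37 deg C, 5% CO2; detection reagent 10 min RT; luminescence.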
Rab9 promoter act: activators of Rab9 promoter; Huh7 Rab9 promoter-luciferase reporter, luminescence, 24 h; AID 485297; Potency, µM (series often up to 9.22 µM), actives largely listed as activators; 320,000 compounds, 2.8% hits; note: nearly all actives have a fitted effect of over 60% in size
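Cell-based reporter: Huh7 stable for Rab9 promoter-driven luciferase, plated in reduced-serum medium with 10% FBS at 1500 cells/well, compound-treated 24 h at 37 °C, luminescence read after 10 min reagent.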
FLuc counter: inhibits or activates purified firefly luciferase, miR-21 counter-screen | Potency, µM (titrated, usually from 57.5 µM), most hits filed as inhibitors | P08659 | 360,000 compounds, 6.9% hits | AID 588342 | purified FLuc, Km substrates, luminescence inhibition; note: nearly all actives have a fitted effect of over 55% in size
Target sequence (P08659 whole entry, looked up): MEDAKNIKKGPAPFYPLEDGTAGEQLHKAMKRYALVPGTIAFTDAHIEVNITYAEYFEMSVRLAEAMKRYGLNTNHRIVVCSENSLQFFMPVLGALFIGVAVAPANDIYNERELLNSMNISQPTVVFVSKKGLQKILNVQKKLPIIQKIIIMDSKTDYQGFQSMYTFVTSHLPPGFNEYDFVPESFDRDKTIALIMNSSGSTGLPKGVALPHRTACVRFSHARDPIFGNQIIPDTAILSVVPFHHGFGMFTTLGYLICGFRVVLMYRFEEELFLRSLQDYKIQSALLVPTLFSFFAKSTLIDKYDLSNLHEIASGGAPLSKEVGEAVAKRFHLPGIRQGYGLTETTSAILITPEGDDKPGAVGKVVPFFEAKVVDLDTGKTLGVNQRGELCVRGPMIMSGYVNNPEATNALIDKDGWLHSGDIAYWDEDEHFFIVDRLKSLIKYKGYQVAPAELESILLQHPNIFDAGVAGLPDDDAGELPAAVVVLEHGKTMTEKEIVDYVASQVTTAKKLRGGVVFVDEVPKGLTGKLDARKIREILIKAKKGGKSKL
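Purified P. pyralis luciferase (10nM final) with 10uM D-luciferin and 10uM ATP (Km levels) in 50mM Tris acetate pH 7.5, 10mM Mg acetate, 0.01% Tween-20, 0.05% BSA; qHTS 6-point titration, ~60 µM downward; luminescence read.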
NPC1 promoter act: activates the NPC1 promoter; Huh7 NPC1 promoter luciferase reporter, 24 h; Potency, µM (highest dose often 9.22 µM), usual class: activators; 320,000 compounds, 2.4% hits; AID 485313; note: nearly all actives have a fitted effect of over 60% in size
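Quantitative HTS used a cell-based reporter: Huh7 cells stably bearing the NPC1 promoter upstream of luciferase were treated with compounds for 24 h, and promoter activation was read as luminescence.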
ELG1 genotoxic: inducers of genotoxicity in HEK293T ELG1-luciferase cells | 330,000 compounds, 1.3% hits | HEK293T ELG1-luciferase reporter, luminescence, 16 h | Potency, µM (top dose mostly 46 µM), actives largely listed as activators | AID 504466; note: nearly all actives have a fitted effect of over 60% in size
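Quantitative HTS format in 1536-well plates. HEK293T ELG1-luciferase reporter cells receive test compound and are incubated 16 hr at 37 °C, 5% CO2; ONE-Glo added, 30 min room temperature, then luminescence read.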
SMN2 splice enh: SMN2 splice variant enhancement. 210,000 compounds, 2.8% hits. Potency, µM (series often up to 46.1 µM), usual class: activators. HEK293 SMN2-luciferase splicing reporter, luminescence, 30-36 h; note: nearly all actives have a fitted effect of over 55% in size
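HEK293 cells carry an SMN2 […]–luciferase reporter in which exon 7 inclusion puts luciferase in frame. Cells were plated 10-12 h before compound addition, then incubated 30-36 h at 37C. ONE-Glo luminescence was read; sodium butyrate at 4.5 mM final served as control.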
Numbers stand for hits; 0 = inactive; ? = inconclusive; - = not tested or not shown; [ ] = remark or other dose. The list is not random: actives were taken first. Their share in the collection is about 7.4%. Calls come from the whole dose curve; as a rule, active = well fitted curve in the direction sought with a large enough effect; inconclusive = small, poorly fitted or top-dose-only effect, or another doubt; inactive = no such curve, though single readings can be large; an effect the other way counts as inactive or inconclusive.

SMILES	p53 reactivation	Rab9 promoter act	FLuc counter	NPC1 promoter act	ELG1 genotoxic	SMN2 splice enh
CN1C(=O)C(=Cc2ccc(N3CCOCC3)o2)C(=O)N(C)C1=O	?	0	?	0	0	?
Cc1cc(C)cc(N2C(=O)NC(=O)/C(=C\C=C\c3ccco3)C2=O)c1	0	0	?	0	0	0
c1ccc2c(CN3CCCCCC3)c[nH]c2c1	0	?	17µM	0	?	-
Cc1cc(/C=C2/C(=O)NC(=O)N(C)C2=O)c(C)n1-c1ccccc1	0	0	1.1µM	0	0	0
O=C(CCCOc1ccc(Cl)cc1Cl)N1CCC2(CC1)OCCO2	0	0	?	0	?	0
Nc1c2c(nc3sc4c(c13)CCCCC4)CCCC2	?	?	6µM	4µM	0	11µM
CCC(Oc1cc(Cl)ccc1Cl)C(=O)N1CCC2(CC1)OCCO2 (centres undefined)	0	1.8µM	11µM	0.89µM	?	-
Cc1noc(C(=O)Nc2sc3c(c2C#N)CCC3)c1Cl	0	0	15µM	0	0	0
N[C@@H](Cc1ccccc1)P(=O)(O)O	-	-	-	-	-	0[9.22 µM]
O=C(O)Cc1ccc([N+](=O)[O-])cc1[N+](=O)[O-]	-	-	-	-	-	0[9.22 µM]
O=C(O)/C=C\C(=O)Nc1ccc(Oc2ccc(Br)cc2)cc1	0	0	19µM	0	0	0
O=c1c2ccccc2nc(/C=C/c2cccnc2)n1Cc1ccccc1	0	0	27µM	0	0	-
CN1C(=O)C(=Cc2ccc(N3CCCCCC3)o2)C(=O)N(C)C1=S	0	?	11µM	?	?	0
CC1=NN(c2ccccc2)C(=O)C1/C=C1/C(=O)NC(=O)N(c2cc(C)cc(C)c2)C1=O (centres undefined)	0	0	17µM	0	0	0
COC(=O)[C@@H]1C[C@H]1[C@@H](NP(=O)(c1ccccc1)c1ccccc1)c1ccccc1	0	0	0	0	18µM	10µM
c1ccc(C2CO2)cc1 (centres undefined)	-	-	-	-	-	0
Oc1c(Cl)cc(Cl)cc1Cl	-	-	-	-	-	0
CCOc1ccc(-c2cn3c(n2)sc2cc(C(=O)N4CCCC(C)C4)ccc23)cc1 (centres undefined)	-	-	4.3µM	-	-	0
Cc1ccc(C(=O)n2c(N)nc3ccccc32)cc1	0	0.1µM	0.19µM	?	0.21µM	0.4µM
C[C@H](Br)CN(C[C@H](C)Br)c1ccc2c(c1)Cc1ccccc1-2	-	-	-	-	-	0[9.22 µM]
COc1ccc(/C=C2/C(=O)NC(=O)N(c3ccc(C)c(C)c3)C2=O)cc1CN1C(=O)c2ccccc2C1=O	0	0	0	0	0	0
CN1CCc2cc3c(c4c2C1Cc1ccccc1-4)OCO3 (centres undefined)	-	6.3µM	0	0	0	-
O=c1c2ccccc2nc(/C=C/c2ccccc2)n1-c1ccc(O)cc1	0	0	0	0	0	-
O=C(CN1C(=O)S/C(=C\C=C\c2ccccc2)C1=O)Nc1ccccc1C(=O)O	0	0	27µM	0	0	-
O=C(Oc1ccc2cc(Br)ccc2c1)N1CCCCCC1	?	4µM	6.7µM	?	23µM	?
SMILES	p53 reactivation	Rab9 promoter act	FLuc counter	NPC1 promoter act	ELG1 genotoxic	SMN2 splice enh
CC(Cc1ccccc1)NC(=O)/C=C/C(=O)O (centres undefined)	0	0	0	0	0	0
Cc1ccc(-c2nc3ccccc3c(=O)n2-c2ccc(O)cc2)cc1	0	0	0	0	0	0
CC[C@@]1(O)CC(O)c2c(cc3c(c2O)C(=O)c2c(O)ccc(O)c2C3=O)C1C(=O)OC (some centres undefined)	-	-	-	-	-	0
CCN=C=NCCCN(C)C	-	-	-	-	-	0[9.22 µM]
Cc1cc(/C=C2\C(=O)NC(=O)N(c3ccc(F)cc3)C2=O)c(C)n1-c1cccc(C(=O)O)c1	0	0	?	0	0	-
Cc1cc(C=C2C(=O)NC(=O)NC2=O)c(C)n1-c1ccc2c(c1)OCO2	0	0	2.7µM	0	0	0
C=CCn1c(O)c(C(CC)=Nc2cc(OC)ccc2OC)c(=O)[nH]c1=O	0	0	0	0	23µM	?
Cc1cc(C)cc(N2C(=O)NC(=O)/C(=C\c3cc(C)n(C)c3C)C2=O)c1	0	0	0	0	0	0
CC1=NN(c2ccccc2)C(=O)C1/C=C1\C(=O)NC(=O)N(c2ccc(C)c(C)c2)C1=O (centres undefined)	0	0	15µM	0	0	0
CCC(=Nc1cc(OC)ccc1OC)c1c(O)[nH]c(=O)[nH]c1=O	0	0	0	0	0	0
CC(=O)c1ccc(OC(=O)N(C)c2ccccc2)cc1	0	?	0	?	?	16µM
Cc1ccc2scc(N3CCN(C)CC3)c(=O)c2c1	-	-	12µM	-	-	-
CCOc1ccc(C(=O)N2CCC(c3noc(-c4ccc(S(=O)(=O)N5CCCC5)cc4)n3)CC2)cc1	-	-	0	-	-	0
COc1ccc(OC(=O)Nc2ccccc2)cc1	?	0	?	0	?	?
O=C1c2ccccc2-c2c1nc1c([n+]2[O-])CCCC1	0	3.5µM	0	0	?	0
Cc1cc(/C=C2\C(=O)NC(=O)N(C)C2=O)c(C)n1-c1ccc2c(c1)OCO2	0	0	1.3µM	0	0	0
O=C1NC(=O)N(c2ccccc2)C(=O)/C1=C\C=C\c1ccccc1	0	0	?	0	0	-
O=C(O)Cn1cc(/C=C2\C(=O)NC(=O)N(Cc3ccco3)C2=O)c2ccccc21	0	0	17µM	0	0	0
CC1=NN(c2ccccc2)C(=O)C1/C=C1/C(=O)NC(=O)N(c2cccc(C)c2)C1=O (centres undefined)	0	0	13µM	0	0	0
N[C@@H](CP(=O)(O)O)C(=O)O	-	-	-	-	-	0[9.22 µM]
Cn1c(=O)c2[nH]cnc2n(C)c1=O.[CH2-][C@H](Cc1cccc2cc(C(=O)O)c(=O)oc12)OC.[Hg].[OH-]	-	-	-	-	-	0[9.22 µM]
Cc1cc(C=C2C(=O)NC(=S)NC2=O)c(C)n1-c1ccc2c(c1)OCO2	0	0	3.4µM	0	0	0
C=CC(N)=O	-	-	-	-	-	0
COC(C)(C)C	-	-	-	-	-	0
CC[C@]1(O)CC(O[C@@H]2CC(N(C)C)C(O)C(C)O2)c2c(cc3c(c2O)C(=O)c2c(O)cccc2C3=O)C1C(=O)OC (some centres undefined)	-	-	-	-	-	0.79µM
SMILES	p53 reactivation	Rab9 promoter act	FLuc counter	NPC1 promoter act	ELG1 genotoxic	SMN2 splice enh
CN(C(=O)Oc1ccc([N+](=O)[O-])cc1)c1ccccc1	0	0	0	0	0	?
CC1=NN(c2ccccc2)C(=O)C1/C=C1\C(=O)NC(=O)N(c2cc(C)cc(C)c2)C1=O (centres undefined)	0	0	9.5µM	0	0	0
N[C@H](Cc1ccccc1)c1nn[nH]n1	-	-	-	-	-	0[9.22 µM]
O=C(Nc1ccc(F)cc1)Oc1ccc[nH]c1=O	0	0	19µM	0	0	-
N#CC(C(=O)C12CC3CC(CC(C3)C1)C2)c1nc2ccccc2[nH]1 (centres undefined)	0	0	11µM	0	0	0
N#CC(=Cc1ccc(O)c(O)c1)C(N)=S	-	-	-	-	-	0
